Assay outcomes as filed in PubChem.
An excerpt weighted towards active compounds, which were near 10% of everything screened.
G9a inh: blocks human histone lysine methyltransferase G9a; Q96KQ7; G9a H3K9 monomethylation, AlphaScreen, 2 h; Potency, µM (titrated, usually from 102 µM), for the others: top-dose activity, negative = inhibition, hits mostly inhibitors; actives 8.8% (n = 350,000); AID 504332; further: potency means the concentration at half of the fitted maximal effect; on the % scale 0 is the no-effect control and ±100 the full control effect; nearly all actives have a fitted effect of over 75% in size
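Signal arises when biotinylated H3K9 peptide, once monomethylated, bridges streptavidin donor and antibody-captured acceptor beads. Enzyme at 20 nM was preincubated 15 min with test compounds; peptide 500 nM and SAM 20 uM then reacted for 2 h.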
JMJD2A Tudor inh: JMJD2A Tudor domain (human) inhibition | AlphaScreen JMJD2A-Tudor / H3K4me3 peptide binding | Potency, µM (series often up to 114 µM), for inactives: at the highest dose activity change, negative = inhibition, most hits filed as inhibitors | actives 4.4% (n = 390,000); further: potency means the concentration at half of the fitted maximal effect; on the % scale 0 is the no-effect control and ±100 the full control effect; nearly all actives have a fitted effect of over 50% in size
CtBP-E1A inh: inhibitors of CtBP/E1A interaction. AlphaScreen GST-E1A/His-CtBP binding, 1536-well; active compounds read low. activity change, % (concentration not given with the values). actives 0.49% (n = 340,000). AID 651724; in the data active means activity change below about -65%; inconclusive means mostly about -30% to -63%; further: on the % scale 0 is the no-effect control and ±100 the full control effect
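AlphaScreen with 125 nM GST-E1A and 125 nM His-CtBP (5X stocks) in Tris pH 8.0, 300 mM NaCl, BSA, Tween 20, TCEP. Compounds preincubated 2 h at 37 deg C, then glutathione donor/nickel acceptor beads added for 1 h at 37 deg C in dark.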
Six1-Eya2 blk: blocks human Six1 binding to Eya2 | AID 651725 | Q15475+O00167 | AlphaScreen GST-Six1/His-Eya2 binding, biochemical; active compounds read low | actives 0.56% (n = 360,000) | activity change, % (no concentration beside the values); in the data active means activity change below about -65%; inconclusive means mostly about -30% to -63%; further: on the % scale 0 is the no-effect control and ±100 the full control effect
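AlphaScreen luminescence read after one hour at 37 °C in darkness. Pin-transferred compounds met GST-Six1 and His-Eya2 protein (5X stock 250 nM/500 nM) plus glutathione donor and Ni-chelate acceptor beads (5X, 50 ug/mL).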
HP1b binding inh: HP1-beta chromodomain-methylated histone interaction inhibition. AlphaScreen HP1-beta / biotin-H3K9me3 peptide binding. Potency, µM (series often up to 114 µM), for the others: top-dose activity change, negative = inhibition, hits mostly inhibitors. actives 0.56% (n = 390,000); further: potency means the concentration at half of the fitted maximal effect; nearly all actives have a fitted effect of over 70% in size
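HP1-beta protein (50 nM final) preincubated 30 min at room temperature with biotinylated H3(1-18)K9me3 peptide (50 nM) in PBS pH 7.4, 0.01% Tween-20, then compound added for 30 min. AlphaScreen streptavidin donor/nickel chelate acceptor beads (10 ug/mL final), 30 min dark, luminescence read.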
BAZ2B inh: inhibitors of human BAZ2B bromodomain; Q9UIF8; AlphaScreen BAZ2B-H3K14Ac peptide displacement; Potency, µM (titrated, usually from 114 µM), inactives show at the top dose activity change, negative = inhibition, actives largely listed as inhibitors; actives 4.4% (n = 360,000); further: potency means the concentration at half of the fitted maximal effect; on the % scale 0 is the no-effect control and ±100 the full control effect; nearly all actives have a fitted effect of over 60% in size
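BAZ2B (50 nM) with biotin-H3(5-23)K14Ac peptide (50 nM) in PBS pH 7.4, 0.01% Tween-20, preformed 30 min, then compound 30 min at room temperature; top concentration 110uM. AlphaScreen streptavidin donor/nickel chelate acceptor beads (10 ug/mL final), 20 min dark, signal read.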
Active calls of the source: *; ? = inconclusive; / = no result shown; [ ] = dose if it differs, or a comment. Unless noted, the call rests on the fitted dose curve; in most records, active means well fitted inhibition curve with a large enough effect; inconclusive means small, poorly fitted or top-dose-only effect; inactive means no such curve, though single readings can be large or run the other way.

SMILES	G9a inh	JMJD2A Tudor inh	CtBP-E1A inh	Six1-Eya2 blk	HP1b binding inh	BAZ2B inh
CCN1CCN(C(=S)Nc2ccc3nc4n(c(=O)c3c2)CCCCC4)CC1	44.7µM*	-6.3%	-1.9	-5.1	50.3%	-7.8%
Cc1sc(NC(=O)C2=COCCO2)nc1-c1ccc(F)cc1	79.4µM*	-8.3%	-16.5	9.3	-7.3%	-7.3%
C/C(=C\c1cc2ccccc2o1)C1Nc2cccc3cccc(c23)N1	-3.0%[0.501 µM]	?	/	/	?	-26.8%
COc1ccc(-c2csc3ncnc(Nc4ccccc4)c23)cc1	12.9%[59 µM]	4.6%	/	/	77.0%	-0.9%
CCSc1nc2c([nH]1)c(=O)n(C)c(=S)n2C	/	5.01µM*	-3.2	-7.2	?	/
N#CC1=C(N)NC(SCC(=O)Nc2ccc(Br)cc2)=C(C#N)C12CCCCC2	70.8µM*	?	8.0	-0.4	-0.7%	?
CCCCn1c(SCc2nc3ccccc3s2)nc2ccccc2c1=O	5.0%[59 µM]	-10.6%	-4.3	-0.7	83.0%	2.5%
Cc1ccc(C(=O)Nc2ccc(N3CCOCC3)cc2)cc1	?	-5.2%	9.1	-1.5	29.2%	5.5%
C/C(=N\NC(=O)c1ccc(F)cc1)c1ccc(N2CCOCC2)cc1	39.8%	-13.3%	-2.2	6.6	23.3%	-17.1%
CCN(CC)/[N+]([O-])=N/Oc1cc(O/N=[N+](\[O-])N(C)C)c([N+](=O)[O-])cc1[N+](=O)[O-]	/	?	/	/	-5.3%	/
Cc1cc(Cl)cc(C)c1OCCOCCNCc1ccccc1	/	22.4µM*	/	-1.9	-3.8%	?
CC(=O)c1ccc(NC(=O)CSc2nnc(Cc3cccn3C)n2-c2ccc(F)cc2)cc1	50.1µM*	?	-7.4	-11.5	-8.1%	50.1µM*
Cc1sc2ncnc(N/N=C/c3ccccc3O)c2c1C	64.8%[59 µM]	?	-87.6*	-86.1*	-6.0%	35.5µM*
CCC(C)(C)n1nnnc1C(c1cc2cc(C)cc(C)c2[nH]c1=O)N1CCCC1 (stereo unspecified)	7.94µM*	?	-6.5	-3.1	11.0%	-0.3%
CCOC(=O)CC(=O)c1[nH]c(C)c(C(=O)OCC)c1C	-26.9%	-11.3%	4.4	-2.1	44.5%	79.4µM*
CCCCc1c(O)nc(SCC(=O)Nc2ccc(OC)cc2)n(-c2ccc(C)c(C)c2)c1=O	/	/	-7.8	1.6	/	/
O=C(CNc1ccccc1)N/N=C/c1c(O)ccc2ccccc12	-13.3%	-15.3%	?	-21.8	23.8%	-1.2%
CSc1nc(-c2ccco2)cc(-c2ccccc2)c1C#N	50.1µM*	-10.3%[11.4 µM]	15.5	28.2	161.0%	24.2%
Cn1cccc1Cc1nnc(SCC(=O)NCC2CCCO2)n1-c1ccc(F)cc1 (stereo unspecified)	35.5µM*	0.0%	-2.9	-9.8	20.6%	-5.9%
O=C(CCN1C(=O)[C@@H]2Cc3ccccc3CN2C1=O)N[C@@H](Cc1ccccc1)C(=O)O	16.8%[12.7 µM]	0.0%	7.1	2.4	27.6%	-11.8%
COc1ccc(NC(=O)CSc2nnc(C3CC3)n2N)cc1	41.7%[12.7 µM]	-13.4%	-0.7	0.0	31.9%	0.5%
COc1ccc2c(c1)c1c(c(=O)n(-c3cccc(C)c3)c(=O)n1CC(=O)NCCC1=CCCCC1)n2C	8.6%[59 µM]	2.4%	/	/	36.6%	0.6%
CCn1c(SCC(=O)N/N=C/C=C/c2ccco2)nc2ccccc21	6.31µM*	?	-11.6	-15.9	-9.1%	44.7µM*
CCOc1ccc(CNC(=O)c2cc(=O)[nH]c3ccc(S(=O)(=O)N4CCCC4)cc23)cc1	-4.4%[59 µM]	-8.9%	/	/	19.7%	-0.9%
O=C(CCC(=O)N1CCOc2ccc(Cl)cc21)NCCCN1CCN(c2ccccc2F)CC1	89.1µM*	-18.8%	-7.3	-2.2	21.4%	?
O=c1ccc2cc3c4c(c2o1)CCCN4CCC3	?	-8.3%	0.2	-5.7	73.2%	15.2%
